{"source": "the antibiotic and cytotoxicity screens of Wong et al. (2023)", "note": "Out of some 39,000 compounds screened, about 3,300 (8.5%) were called active. The sample as a whole holds a higher share of actives than the screen did.", "data": [{"test_system": "HepG2", "experiment": "cytotoxicity call (relative viability < 0.9)", "details": "10 µM", "values": [{"smiles": "N=C1SCCN1CC(=O)O", "cytotoxicity call": "inactive"}, {"smiles": "COc1ccc(NC(=O)Nc2ccc3c(c2)C(=O)N([C@H](C)CO)C[C@H](C)[C@H](CN(C)Cc2ccc(C(=O)Nc4ccccc4N)cc2)O3)cc1", "cytotoxicity call": "inactive"}, {"smiles": "Cc1ccc(S(=O)(=O)N(C)C[C@H]2OCCCC[C@H](C)Oc3ccc(NC(=O)Nc4ccc(F)cc4)cc3C(=O)N([C@@H](C)CO)C[C@H]2C)cc1", "cytotoxicity call": "inactive"}, {"smiles": "C[C@@H]1CN([C@@H](C)CO)C(=O)c2cc(NS(=O)(=O)c3cn(C)cn3)ccc2O[C@@H](C)CCCCO[C@H]1CN(C)Cc1ccc(C(F)(F)F)cc1", "cytotoxicity call": "inactive"}, {"smiles": "Cc1noc(C)c1NC(=O)Nc1cccc2c1O[C@@H](CN(C)Cc1ccc(Cl)c(Cl)c1)[C@@H](C)CN([C@H](C)CO)C2=O", "cytotoxicity call": "inactive"}, {"smiles": "C[C@@H]1CN([C@@H](C)CO)C(=O)Cc2cc(NC(=O)c3ccncc3)ccc2O[C@H]1CN(C)Cc1ccc(Oc2ccccc2)cc1", "cytotoxicity call": "active"}, {"smiles": "Cc1noc(C)c1S(=O)(=O)Nc1ccc2c(c1)C(=O)N([C@@H](C)CO)C[C@H](C)[C@@H](CN(C)S(=O)(=O)c1ccc(F)cc1)O2", "cytotoxicity call": "inactive"}, {"smiles": "COc1ccc([C@@H]([C@H](Cc2ccccc2)OC(C)=O)N2C[C@H]3C(=NO[C@@H]3[C@@H](OC(C)=O)c3ccccc3)[C@@H]2Cc2ccccc2)cc1", "cytotoxicity call": "inactive"}, {"smiles": "CO[C@H]1CN(C)C(=O)c2cc(NC(C)=O)ccc2OC[C@H](C)N(S(=O)(=O)c2cn(C)cn2)C[C@H]1C", "cytotoxicity call": "inactive"}, {"smiles": "C[C@H]1CN([C@@H](C)CO)C(=O)Cc2cc(NC(=O)Cc3ccccc3)ccc2O[C@H]1CN(C)S(=O)(=O)c1cccs1", "cytotoxicity call": "inactive"}, {"smiles": "CNC(=O)N1CCN(Cc2cnn(C)c2)C[C@]2(CCCC(=O)N2)C1", "cytotoxicity call": "inactive"}, {"smiles": "O=C1NC(=O)[C@@]2(CCOc3ccc(F)cc32)N1", "cytotoxicity call": "inactive"}, {"smiles": "C[C@@H]1CN([C@H](C)CO)C(=O)Cc2cc(NC(=O)C3CC3)ccc2O[C@H]1CN(C)Cc1ccc2c(c1)OCO2", "cytotoxicity call": "inactive"}, {"smiles": "C[C@H](CO)N1C[C@H](C)[C@H](CN(C)Cc2ccc(C(F)(F)F)cc2)OCCCC[C@H](C)Oc2ccc(NC(=O)NC3CCCCC3)cc2C1=O", "cytotoxicity call": "inactive"}, {"smiles": "C[C@H]1CN([C@@H](C)CO)C(=O)Cc2cc(NC(=O)Nc3ccc(C(F)(F)F)cc3)ccc2O[C@H]1CN(C)Cc1ccc(Cl)c(Cl)c1", "cytotoxicity call": "active"}, {"smiles": "C=CCOC(=O)[C@@H]1[C@H]2C(=O)O[C@H](c3ccccc3)[C@H](c3ccccc3)N2[C@H](c2ccc(OCCOC(=O)[C@H]3C[C@H]4C(=O)NCC(=O)N4[C@H]3c3cccc(OCCO)c3)cc2)[C@@]12C(=O)Nc1ccccc12", "cytotoxicity call": "inactive"}, {"smiles": "CC(C)NC(=O)Nc1cccc2c1O[C@@H](CN(C)S(=O)(=O)c1ccc(F)cc1)[C@@H](C)CN([C@@H](C)CO)C2=O", "cytotoxicity call": "inactive"}, {"smiles": "C[C@@H]1CN([C@@H](C)CO)C(=O)c2cc(NC(=O)Nc3ccc4c(c3)OCO4)ccc2O[C@H]1CN(C)Cc1ccc(Cl)c(Cl)c1", "cytotoxicity call": "active"}, {"smiles": "COc1ccccc1CNC(=O)C[C@H]1C[C@@H]2c3cc(NS(=O)(=O)c4ccc(F)cc4)ccc3O[C@@H]2[C@@H](CO)O1", "cytotoxicity call": "inactive"}, {"smiles": "COC(=O)[C@@]12CC[C@@H](C)[C@@H](C)[C@@H]1C1=CC[C@H]3[C@@]4(C)CC[C@@H](OC(C)=O)C(C)(C)[C@@H]4CC[C@@]3(C)[C@@]1(C)CC2", "cytotoxicity call": "inactive"}, {"smiles": "NCCCCCCNC(=O)[C@H]1C[C@H]2C(=O)N[C@@H](CCCCN)C(=O)N2[C@H]1c1ccc(O)cc1", "cytotoxicity call": "inactive"}, {"smiles": "COc1cc2c(cc1OC)C(=O)C(CC1CCN(Cc3ccccc3)CC1)C2.Cl", "note": "(stereo unspecified)", "cytotoxicity call": "inactive"}, {"smiles": "C[C@@H]1CN([C@@H](C)CO)C(=O)c2cc(C#Cc3ccc(F)cc3)cnc2O[C@H]1CN(C)Cc1ccccn1", "cytotoxicity call": "inactive"}, {"smiles": "CN(C)C(CCOc1cccc2ccccc12)c1ccccc1.Cl", "note": "(stereo unspecified)", "cytotoxicity call": "active"}, {"smiles": "C[C@@H]1CCCCO[C@@H](CN(C)Cc2ccncc2)[C@@H](C)CN([C@@H](C)CO)C(=O)c2cc(NC(=O)Nc3ccc(F)cc3)ccc2O1", "cytotoxicity call": "inactive"}, {"smiles": "C[C@H](CO)N1C[C@H](C)[C@@H](CN(C)C(=O)NC2CCCCC2)Oc2ccc(NC(=O)Nc3ccc(C(F)(F)F)cc3)cc2CC1=O", "cytotoxicity call": "inactive"}, {"smiles": "COCC(=O)Nc1ccc2c(c1)C(=O)N(C)C[C@H](OC)[C@@H](C)CN(C(=O)c1ccccc1F)[C@H](C)CO2", "cytotoxicity call": "inactive"}, {"smiles": "CC(C)NC(=O)Nc1ccc2c(c1)C(=O)N([C@H](C)CO)C[C@@H](C)[C@@H](CN(C)C(=O)Nc1ccc(C(F)(F)F)cc1)OCCCC[C@@H](C)O2", "cytotoxicity call": "active"}, {"smiles": "O=C(O)c1cc(N=Nc2ccc(S(=O)(=O)Nc3ccccn3)cc2)ccc1O", "cytotoxicity call": "inactive"}, {"smiles": "C[C@@H]1CN([C@@H](C)CO)C(=O)c2cc(NC(=O)Nc3cccc4ccccc34)ccc2O[C@@H](C)CCCCO[C@@H]1CN(C)Cc1ccc2c(c1)OCO2", "cytotoxicity call": "inactive"}, {"smiles": "O=C(NCC(O)CO)c1c(I)c(C(=O)NCC(O)CO)c(I)c(N(CCO)C(=O)CO)c1I", "note": "(stereo unspecified)", "cytotoxicity call": "active"}, {"smiles": "C[C@H]1CN([C@@H](C)CO)C(=O)c2cc(NS(=O)(=O)c3cn(C)cn3)ccc2O[C@H]1CN(C)S(=O)(=O)c1cn(C)cn1", "cytotoxicity call": "inactive"}, {"smiles": "C[C@H]1CN([C@@H](C)CO)C(=O)CCCn2cc(nn2)CO[C@H]1CN(C)C(=O)Nc1ccccc1C(F)(F)F", "cytotoxicity call": "inactive"}, {"smiles": "C[C@@H]1CCCCO[C@@H](CN(C)Cc2ccc(Cl)c(Cl)c2)[C@H](C)CN([C@@H](C)CO)C(=O)c2cc(NC(=O)Nc3ccc(F)cc3)ccc2O1", "cytotoxicity call": "inactive"}, {"smiles": "CC(C)N(C)C(=O)c1cccc(NC(=O)c2ccncc2)c1OCCCN(C)Cc1ccc(Oc2ccccc2)cc1", "cytotoxicity call": "inactive"}, {"smiles": "COCC(=O)Nc1ccc2c(c1)OC[C@@H](C)N(C(=O)Cc1ccccn1)C[C@H](C)[C@@H](OC)CN(C)C2=O", "cytotoxicity call": "inactive"}, {"smiles": "C[C@H](CO)N1C[C@H](C)[C@@H](CN(C)Cc2ccc(C(=O)Nc3ccccc3N)cc2)Oc2ccc(NC(=O)Nc3ccc(F)cc3)cc2CC1=O", "cytotoxicity call": "inactive"}, {"smiles": "CO[C@H]1CN(C)C(=O)c2ccc(NC(=O)CC(F)(F)F)cc2OC[C@H](C)N(S(=O)(=O)c2cn(C)cn2)C[C@H]1C", "cytotoxicity call": "inactive"}, {"smiles": "CC(O)C1C(=O)N2C(C(=O)O)=C(SC3CNC(C(=O)N(C)C)C3)C(C)C12", "note": "(stereo unspecified)", "cytotoxicity call": "inactive"}, {"smiles": "COc1ccc2cc1/C=C\\NC(=O)[C@H](Cc1ccccc1)NC(=O)[C@@H]1[C@H](CCN1C(=O)[C@@H](NC(=O)[C@@H](C)N(C)C)C(C)C)O2", "cytotoxicity call": "inactive"}, {"smiles": "C[C@@H]1CCCCO[C@@H](CN(C)Cc2ccc(C(F)(F)F)cc2)[C@@H](C)CN([C@@H](C)CO)C(=O)c2cc(NC(=O)CCCN(C)C)ccc2O1", "cytotoxicity call": "inactive"}, {"smiles": "Cc1noc(C)c1NC(=O)N(C)C[C@H]1Oc2c(NS(=O)(=O)c3c(C)noc3C)cccc2C(=O)N([C@@H](C)CO)C[C@H]1C", "cytotoxicity call": "inactive"}, {"smiles": "COc1ccc(S(=O)(=O)N2C[C@@H](O)COC[C@H]3O[C@@H](CC(=O)NCc4ccc(Cl)c(Cl)c4)CC[C@@H]32)cc1", "cytotoxicity call": "active"}, {"smiles": "C[C@@H]1CCCCO[C@H](CN(C)Cc2ccc(C(F)(F)F)cc2)[C@H](C)CN([C@@H](C)CO)C(=O)c2cc(NC(=O)c3ccccc3)ccc2O1", "cytotoxicity call": "active"}, {"smiles": "CCCCNc1ccccc1", "cytotoxicity call": "inactive"}, {"smiles": "CN(C)CCCNC(=O)[C@@H]1c2ccccc2C(=O)N(Cc2cc(C(F)(F)F)cc(C(F)(F)F)c2)[C@H]1c1ccc(CO)cc1", "cytotoxicity call": "inactive"}, {"smiles": "COc1cc2c(cc1OC)CN(C(=O)[C@@H]1[C@H]3C(=O)O[C@H](c4ccccc4)[C@H](c4ccccc4)N3[C@H](c3ccc(OCCO)cc3)[C@@]13C(=O)Nc1ccc(C#CC4(O)CCCCCC4)cc13)CC2", "cytotoxicity call": "active"}, {"smiles": "C[C@@H]1CN([C@@H](C)CO)C(=O)Cc2cc(NS(=O)(=O)c3ccc(F)cc3)ccc2O[C@@H]1CN(C)Cc1ccc(Oc2ccccc2)cc1", "cytotoxicity call": "active"}, {"smiles": "NCCCC[C@H](N)C(=O)O", "cytotoxicity call": "inactive"}, {"smiles": "Cc1ccc(S(=O)(=O)N(C)C[C@H]2Oc3c(NS(C)(=O)=O)cccc3C(=O)N([C@H](C)CO)C[C@@H]2C)cc1", "cytotoxicity call": "inactive"}, {"smiles": "NCCN1CCOCC1", "cytotoxicity call": "inactive"}, {"smiles": "C[C@@H]1CN([C@@H](C)CO)S(=O)(=O)c2ccc(C#CC3CC3)cc2O[C@H]1CN(C)Cc1ccccc1F", "cytotoxicity call": "inactive"}, {"smiles": "C[C@@H]1CN([C@H](C)CO)C(=O)CCCn2nncc2CO[C@H]1CN(C)C(=O)Nc1ccc(C(C)(C)C)cc1", "cytotoxicity call": "inactive"}, {"smiles": "C[C@@H]1CCCCO[C@H](CN(C)C(=O)C2CCCCC2)[C@@H](C)CN([C@H](C)CO)C(=O)c2cc(NC(=O)Nc3ccc(F)cc3)ccc2O1", "cytotoxicity call": "inactive"}, {"smiles": "COCC#Cc1ccc2c(c1)O[C@H](CN(C)Cc1ccccc1F)[C@@H](C)CN([C@H](C)CO)S2(=O)=O", "cytotoxicity call": "inactive"}, {"smiles": "C[C@@H]1CN([C@@H](C)CO)C(=O)c2cc(NC(=O)Nc3ccc(F)cc3)ccc2O[C@@H](C)CCCCO[C@@H]1CN(C)Cc1ccc(C(F)(F)F)cc1", "cytotoxicity call": "inactive"}, {"smiles": "Cc1ccc(S(=O)(=O)Nc2ccc3c(c2)C(=O)N([C@H](C)CO)C[C@@H](C)[C@H](CN(C)C(=O)C2CCCCC2)OCCCC[C@H](C)O3)cc1", "cytotoxicity call": "inactive"}, {"smiles": "CCCC(=O)Nc1ccc2c(c1)C(=O)N(C)[C@@H]1CC[C@@H](CC(=O)NCCN3CCCCC3)O[C@H]1CO2", "cytotoxicity call": "inactive"}, {"smiles": "Cc1noc(C)c1NC(=O)Nc1ccc2c(c1)C(=O)N([C@H](C)CO)C[C@H](C)[C@@H](CN(C)CC1CCCCC1)OCCCC[C@H](C)O2", "cytotoxicity call": "inactive"}, {"smiles": "C[C@@H]1CN([C@H](C)CO)S(=O)(=O)c2ccc(C#Cc3ccncc3)cc2O[C@@H]1CN(C)C(=O)C1CCC1", "cytotoxicity call": "active"}, {"smiles": "Cc1ccc(S(=O)(=O)Nc2ccc3c(c2)C(=O)N([C@@H](C)CO)C[C@H](C)[C@H](CN(C)C(=O)Nc2cccc4ccccc24)O3)cc1", "cytotoxicity call": "inactive"}, {"smiles": "Cc1noc(C)c1NC(=O)Nc1ccc2c(c1)C(=O)N([C@@H](C)CO)C[C@@H](C)[C@H](CN(C)C(=O)Nc1cccc3ccccc13)O2", "cytotoxicity call": "inactive"}]}]}
